DUSP3 inh: VHR1 phosphatase inhibitors, primary screen, biochemical, absorbance, uHTS; recombinant VHR phosphatase, pNPP absorbance; inhibition, % at 13.3 µM; Dual specificity protein phosphatase 3 (Homo sapiens), P51452; 290,000 compounds, 0.52% hits; in the data active means inhibition above about 50%
CCHFV vOTU inh: CCHFV vOTU protease inhibitors, primary screen, biochemical, Pep-AMC substrate, fluorescence; Crimean-Congo hemorrhagic fever virus L polyprotein viral ovarian tumor (vOTU) protease …; inhibition, % at 11.5 µM; 370,000 compounds, 0.55% hits; AID 651958, 2012; in the data active means inhibition above about 30%
SSB-PriA inh: inhibitors of Klebsiella pneumoniae PriA binding to SSB C-terminal tail, primary screen, biochemical, AlphaScreen; 430,000 compounds, 0.6% hits; AlphaScreen SSBct-PriA binding, biotinylated peptide; inhibition, % at 33 µM; AID 1272365, 2023; PriA–SSB C-terminal tail interaction (Klebsiella pneumoniae); in the data active means inhibition mostly above about 37%, no sharp cut-off; inactive means mostly below about 20%
TcdB GH inh: TcdB glycohydrolase inhibitors, primary screen, biochemical, single point, plate reader | Toxin B (Clostridioides difficile), P18177 | TcdB glycohydrolase enzymatic assay | inhibition, % at 9.99 µM | 350,000 compounds, 0.24% hits | AID 652162, 2013; in the data active means inhibition above about 10%
PrPC TRFRET: inhibitors of human cell surface prion protein PrPC, primary screen, cell-based, TR-FRET; TR-FRET read-out; inhibition, % at 13.8 µM; 370,000 compounds, 0.43% hits; in the data active means inhibition above about 24%
BH1578 lux ind: inducers of Vibrio cholerae quorum light production without autoinducers, primary screen, BH1578 luxS cqsA deficient, single point | V. cholerae BH1578 lux reporter, luminescence, 6 h | activation, % at 18.7 µM | 350,000 compounds, 0.16% hits | AID 588436, 2011; in the data active means activation mostly above about 9.7%, no sharp cut-off
PrPC TRFRET cf: confirmation of inhibitors of cell surface human prion protein, confirmation, cell-based, TR-FRET; 1,500 compounds, 65% hits; shares compounds with PrPC TRFRET; cell surface PrPC level; inhibition, % at 13.8 µM; in the data active means inhibition above about 25%
LD9 tox: cytotoxicity in LD9 cells, cytotoxicity control for cell surface PrPc inhibitor project, cell-based, luminescence, high throughput | 1,500 compounds, 29% hits | AID 743201, 2013 | luminescence viability | shares compounds with PrPC TRFRET | inhibition, % at 13.8 µM; in the data active means inhibition above about 9.5%
A number is an active result; - = inactive; . = no result shown; ! = not confirmed by another sample. Compounds with a hit are over-represented: about 1.5% of the library has one in this group of screens.

SMILES	DUSP3 inh	CCHFV vOTU inh	SSB-PriA inh	TcdB GH inh	PrPC TRFRET	BH1578 lux ind	PrPC TRFRET cf	LD9 tox
CCOc1ccc(Nc2nc(NCC3CCCO3)c3ccccc3n2)cc1 (centres undefined)	-	-	-	-	34	-	30	32
O=C1C(=O)N(CCCn2ccnc2)C(c2cccc(Br)c2)/C1=C(\O)c1ccc2c(c1)OCCO2 (centres undefined)	-	-	.	-	30	-	43	-
CCOC(=O)c1c(C)oc2cc(Br)c(OC(C(=O)OCC)c3ccccc3)cc12 (centres undefined)	.	.	-	.	.	.	.	.
O=C(NCCC(O)c1cccs1)c1cccc(C(F)(F)F)c1 (centres undefined)	.	.	-	.	.	.	.	.
Cc1nc(CC(=O)Nc2cccc(Cl)c2)sc1C(=O)NCc1ccc(F)cc1	.	.	-	.	.	.	.	.
Cn1cccc1/C=N\NC(=O)Cc1ccc(Br)c2ccccc12	-	-	.	.	31	.	35	-
Cc1ccc(C(=O)N2N=C(c3cccc(NS(C)(=O)=O)c3)CC2c2cccs2)cc1 (centres undefined)	-	-	-	-	-	-	.	.
O=S(=O)(c1ccc2c(c1)CCCC2)N1CCC(Oc2cccnn2)CC1	.	.	-	.	.	.	.	.
COC(C)(CNC(=O)CCc1ccccc1F)c1cccc(Cl)c1 (centres undefined)	.	.	-	.	.	.	.	.
Cn1nnnc1SCc1nc2scc(-c3ccc(Cl)cc3)c2c(=O)[nH]1	-	-	-	-	32	-	26	-
O=C(C[C@@H]1C[C@@H]2c3cc(NC(=O)Nc4ccccc4)ccc3O[C@@H]2[C@H](CO)O1)NCc1ccccc1	.	.	.	-	.	.	.	.
COc1cc(COCC2CCN(C(=O)c3ccc(F)cc3F)CC2)cc(OC)c1	.	.	-	.	.	.	.	.
COC(=O)C12OCC34C(CC5C(C)=C(O)C(=O)CC5(C)C3C(O)C1O)OC(=O)C(OC(=O)C=C(C)C)C24 (centres undefined)	.	-	-	-	99.7	-	100.8	34.8
CCCCCCSc1ccc(-c2nc3ccc(Cl)cn3c2NCCCC)cc1OC	.	-	-	-	33.4!	-	-	-
O=C1N(CC(=O)N2CCc3ccccc32)CCN1Cc1ccc(Cl)cc1	-	-	-	.	45.7	-	-	-
CC1CCN(c2ccc(C(=O)Nc3ccc4c(c3)OCO4)cc2[N+](=O)[O-])CC1	-	-	39	-	74	-	77	-
Cc1sc2ncnc(Sc3ccccc3C(=O)Nc3ccc(C#N)cc3)c2c1C	-	-	-	-	-	-	.	.
Cc1[nH]c(=O)c(C#N)c(C)c1CSc1ncccn1	.	-	-	-	28.6	-	24.8	-
O=C(Sc1cccc2cccnc12)c1ccccc1Br	-	-	.	-	30	-	-	83
Cc1nc(C)c(C(=O)N2CCc3nc(NC(=O)c4ccccn4)sc3C2)s1	.	.	-	.	.	.	.	.
CCOc1ccc(/C(O)=C2/C(=O)C(=O)N(c3ccccn3)C2c2ccc(C)cc2)c(C)c1 (centres undefined)	-	-	.	-	39.7	-	51.8	-
Cc1cc(C)c2c(n1)sc1c(=O)n(CC(=O)Nc3ccc4c(c3)OCCO4)cnc12	.	.	-	.	.	.	.	.
CCCc1c(-c2ccc(F)cc2F)ncn1Cc1cccc(-c2ccccc2)c1	.	-	.	-	29.9	.	-	-
Cc1ccc(S(=O)(=O)c2ncccc2N)cc1	-	-	-	-	-	-	.	.
Cn1nnnc1Sc1ncnc2scc(-c3ccc(Br)cc3)c12	.	-	-	-	25	-	27	22
SMILES	DUSP3 inh	CCHFV vOTU inh	SSB-PriA inh	TcdB GH inh	PrPC TRFRET	BH1578 lux ind	PrPC TRFRET cf	LD9 tox
CCOCc1nc(N)nc(N)c1-c1cccc(Cl)c1	.	-	.	-	26.1	-	-	-
Cc1cc2cc(CNC(=S)NCc3ccccc3)ccc2n1C	-	-	75	-	31	-	29	-
Cc1sc2ncnc(Sc3ccccc3C(=O)Nc3ccc(Br)cc3)c2c1C	-	-	-	-	25.2	-	30.6	-
CCNc1nc(NC(C)(C)C)nc(N2CCCC2)n1	-	-	-	.	-	-	.	.
COC(=O)Cc1c(C)c2ccc(OCC(=O)N3CCCC3)c(C)c2oc1=O	-	-	-	-	27.6	-	27.6	-
C/C(=N\NC(=S)Nc1cccc(C)c1)c1cc2ccccc2o1	-	-	.	-	-	-	.	.
NS(=O)(=O)c1ccc(CCNC(=O)CSc2ncnc3ccccc23)cc1	-	-	-	-	26.7	-	45.2	-
NC(=NOC(=O)COc1cc(Cl)c(Cl)cc1Cl)c1ccccn1	.	.	-	.	.	.	.	.
COc1ccccc1OCC(=O)NC1CCCC(OC(=O)Nc2ccc(F)cc2)C1 (centres undefined)	.	.	-	.	.	.	.	.
COc1ccc(S(=O)(=O)NCCn2cnc(C)cc2=O)cc1C	.	.	-	.	.	.	.	.
CCOc1ccccc1N=C1SCC(C)N1C(=O)C1CCN(c2ncnc3sc(C)c(C)c23)CC1 (centres undefined)	.	-	-	-	39.5	-	55.8	-
O=S(=O)(c1ccccc1Cl)N1CCN(c2ccc(-n3cccn3)nn2)CC1	.	.	-	.	.	.	.	.
CC1CCC(NC(=O)CNC(=O)Cc2cccc3ccccc23)CC1 (centres undefined)	-	-	-	-	31	-	-	-
Fc1ccccc1COc1ccc(Br)cc1CNCc1ccncc1	-	-	-	.	25	-	-	17
COc1ccccc1OCC(=O)N1CCC(Cn2ccnc2)CC1	.	.	-	.	.	.	.	.
Cc1cc2cc(CNC(=O)c3ccc(S(=O)(=O)N4CCCC4)cc3)ccc2n1C	-	-	-	-	37.3	-	67.5	-
COc1ccc(S(=O)(=O)NCC(c2ccsc2)N2CCc3ccccc3C2)c(OC)c1 (centres undefined)	.	.	-	.	.	.	.	.
CSc1ccccc1-c1n[nH]c(=S)o1	-	-	-	-	66.1	-	83.2	-
O=c1c2cccnc2[nH]c(=S)n1CCC1=CCCCC1	-	-	-	.	-	-	.	.
Cn1cnc([N+](=O)[O-])c1S(=O)(=O)c1ccc(Cl)cc1	-	-	-	-	36.6	-	-	91.3
Cc1cc2cc(CNC(=O)C(C)Oc3ccccc3)ccc2n1C (centres undefined)	-	-	-	-	36	-	-	-
COc1ccccc1NC(=S)NCc1ccc2c(c1)cc(C)n2C	-	-	88	-	50	-	-	-
Cc1ccc(O)c(Nc2nc(-c3ccccc3)nc3ccccc23)c1	-	-	-	-	-	-	.	.
CC1=CC2OC3CC4OC(=O)C=CC=CC(=O)OCCC(C)C(O)C(=O)OCC2(CC1O)C4(C)C31CO1 (centres undefined)	.	.	.	.	.	-	.	.
NS(=O)(=O)c1ccc(NC(=O)CSc2ncnc3ccccc23)cc1	-	-	-	-	-	-	.	.
COc1ccccc1CNc1nc(Nc2cccc(-c3cnco3)c2)c2sccc2n1	.	-	.	-	25.4	-	33.2	34.8

Screens deposited in PubChem by several laboratories.
